Screening results: PubChem, The Scripps Research Institute Molecular Screening Center
Only some compounds are listed: those with a hit (about 3.3% of all), similar ones and a draw of the others.
TLR9-MyD88 inh: inhibitors of human TLR9-MyD88 binding. Q9NR96+Q99836. CHO BLA complementation TLR9-MyD88, CCF4 FRET ratio. inhibition, % at 4.98 µM. 340,000 compounds, 0.21% hits. AID 504734;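 active means inhibition above the mean over all tested compounds plus 3 SD, cut at about 21% in these data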;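 further: 0% = DMSO only wells and 100% = clavulanate BLA inhibitor control wells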
Target sequence (Q99836 whole entry, looked up): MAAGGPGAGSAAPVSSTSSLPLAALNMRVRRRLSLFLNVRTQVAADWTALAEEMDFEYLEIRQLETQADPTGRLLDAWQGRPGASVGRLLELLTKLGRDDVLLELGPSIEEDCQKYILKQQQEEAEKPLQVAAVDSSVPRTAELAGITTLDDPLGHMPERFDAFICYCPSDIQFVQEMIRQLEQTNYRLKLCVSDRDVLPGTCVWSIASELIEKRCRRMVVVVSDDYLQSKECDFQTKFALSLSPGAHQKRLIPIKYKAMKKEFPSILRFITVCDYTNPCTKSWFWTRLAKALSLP
Target sequence (Q9NR96 whole entry, looked up): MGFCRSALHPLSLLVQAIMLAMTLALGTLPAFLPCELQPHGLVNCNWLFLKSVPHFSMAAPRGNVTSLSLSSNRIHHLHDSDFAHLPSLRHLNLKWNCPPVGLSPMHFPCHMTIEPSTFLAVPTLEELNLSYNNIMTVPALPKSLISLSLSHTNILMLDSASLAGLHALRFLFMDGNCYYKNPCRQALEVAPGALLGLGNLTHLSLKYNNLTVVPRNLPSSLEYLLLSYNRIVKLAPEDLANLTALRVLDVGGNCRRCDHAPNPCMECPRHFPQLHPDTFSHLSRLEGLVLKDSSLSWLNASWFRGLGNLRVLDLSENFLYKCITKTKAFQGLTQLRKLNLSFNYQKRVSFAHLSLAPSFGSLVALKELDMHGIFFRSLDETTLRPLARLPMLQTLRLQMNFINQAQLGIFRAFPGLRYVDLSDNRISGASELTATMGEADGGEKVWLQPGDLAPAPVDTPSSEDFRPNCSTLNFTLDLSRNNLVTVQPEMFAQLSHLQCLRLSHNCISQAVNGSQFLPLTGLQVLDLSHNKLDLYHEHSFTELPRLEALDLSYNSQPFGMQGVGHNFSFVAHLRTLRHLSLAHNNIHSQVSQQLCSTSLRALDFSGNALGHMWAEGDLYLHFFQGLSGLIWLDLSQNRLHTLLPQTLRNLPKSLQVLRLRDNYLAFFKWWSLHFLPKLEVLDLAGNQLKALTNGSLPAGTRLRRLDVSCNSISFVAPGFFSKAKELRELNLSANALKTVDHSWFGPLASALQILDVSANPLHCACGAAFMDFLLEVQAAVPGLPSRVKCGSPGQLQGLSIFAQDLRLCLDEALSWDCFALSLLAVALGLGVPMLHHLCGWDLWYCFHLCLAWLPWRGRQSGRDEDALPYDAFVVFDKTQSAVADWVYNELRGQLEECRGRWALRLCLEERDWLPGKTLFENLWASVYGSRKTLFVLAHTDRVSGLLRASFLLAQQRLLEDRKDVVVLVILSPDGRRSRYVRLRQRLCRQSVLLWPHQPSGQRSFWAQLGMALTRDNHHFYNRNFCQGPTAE
PRMT1 inh: PRMT1 (human) inhibition, primary screen; Q99873; recombinant PRMT1, activity-based probe fluorescence polarization; inhibition, % at 2.79 µM; 370,000 compounds, 1.3% hits; AID 652257;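 active means inhibition above about 21% made by adding two undisclosed values, limit read from the data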
NOD2 RIPK2 PPI: inhibitors of human NOD2-RIPK2 interaction. O43353. CHO BLA complementation NOD2-RIPK2, CCF4 ratio. inhibition, % at 4.98 µM. 360,000 compounds, 0.38% hits; in the data active means inhibition above about 21%;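 further: 0% = vehicle only and 100% = reference blocker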
ABHD5 PLIN5 PPI: blocks binding of human ABHD5 to perilipin-5; AID 602281; 360,000 compounds, 0.78% hits; Split G. princeps luciferase complementation, luminescence, 4 h; inhibition, % at 4 µM; Q00G26+Q8WTS1;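 active means inhibition above the mean inhibition across every tested compound plus 3 SD, cut at about 22% in these data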;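 further: 0% = DMSO only wells and the 100% control is not disclosed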
rCAG binder: molecules binding r(CAG) RNA repeats | 370,000 compounds, 1.3% hits | r(CAG) RNA repeat, TO-PRO-1 dye displacement fluorescence | inhibition, % at 3 µM | AID 651821;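 active means inhibition above the plate cutoff, the mean of all test compounds on that plate plus 3 SD, cut at about 35% in these data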;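 further: 0% = DMSO alone and 100% = 100 µM mitoxantrone as full dye displacement; higher means more dye released from RNA so lower well fluorescence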
TLR4-MyD88 BLA: TLR4-MyD88 interaction inhibition in cells. HeLa CL3-4 TLR4/MyD88 BLA complementation, FRET ratio. 200,000 compounds, 0.18% hits. inhibition, % at 8.4 µM; in the data active means inhibition above about 25%;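 further: 0% = vehicle and 100% = reference inhibitor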
rCAG binder conf: r(CAG) RNA repeat binding, confirmation | inhibition, % at 3 µM | 4,300 compounds, 70% hits | shares compounds with rCAG binder | TO-PRO-1 dye displacement fluorescence | AID 652065;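 active means inhibition above a per-plate cutoff, the mean inhibition of sample wells plus 3 SD, cut at about 35% in these data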;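 further: loss of TO-PRO-1 fluorescence as compound displaces dye from 1x1 AA loop RNA; 0% = DMSO only wells and 100% = 100 µM mitoxantrone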
dCAG dye counter: DNA CAG dye complex inhibition counter-screen. inhibition, % at 3 µM. d(CAG) DNA oligo TO-PRO-1 dye displacement, fluorescence. AID 652068. shares compounds with rCAG binder. 4,300 compounds, 94% hits;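 active means inhibition above its plate's cutoff, the mean test-well inhibition plus 3 SD, cut at about 4.8% in these data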;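 further: 0% = DNA dye mix with DMSO and 100% = 100 µM mitoxantrone; hits displace the dye from DNA and so lower well fluorescence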
The depositor's hits bear a star.

For CCSc1nsc(NC(=O)Nc2cccc(F)c2)n1 the results were TLR9-MyD88 inh -18, PRMT1 inh -1, NOD2 RIPK2 PPI 3, ABHD5 PLIN5 PPI -16, rCAG binder 63*, rCAG binder conf 16 and dCAG dye counter 17*.
Screening Cc1ccc([C@H]2C(C(=O)O)=CC[C@@H](c3ccc(C)cc3)N2S(=O)(=O)c2ccccc2C)cc1 returned TLR9-MyD88 inh -12, PRMT1 inh 2, NOD2 RIPK2 PPI -5, ABHD5 PLIN5 PPI -9, rCAG binder 75*, rCAG binder conf 62* and dCAG dye counter 27*.
`CC(C)OP(=O)(OC(C)C)C1(NS(=O)(=O)c2ccc(Cl)cc2)C=C(Cl)C(=O)C(Cl)=C1` gave TLR9-MyD88 inh 18, PRMT1 inh 30*, NOD2 RIPK2 PPI 4, ABHD5 PLIN5 PPI 7, rCAG binder 40*, rCAG binder conf 27 and dCAG dye counter 5.9*.
Screening CCOC(=O)CSc1nc2c(sc(=S)n2-c2ccc(CC)cc2)c(=O)[nH]1 returned TLR9-MyD88 inh -9, PRMT1 inh -1, NOD2 RIPK2 PPI 11, ABHD5 PLIN5 PPI -11, rCAG binder 60*, rCAG binder conf 65* and dCAG dye counter 26*.
Screening CCOc1ccc2nc(NC(=O)Nc3ccccc3)sc2c1 returned TLR9-MyD88 inh -7, PRMT1 inh -2, NOD2 RIPK2 PPI 4, ABHD5 PLIN5 PPI -11, rCAG binder 50*, TLR4-MyD88 BLA 3, rCAG binder conf 15 and dCAG dye counter 20*.
Screening O=C(O)c1cc(N/N=C/c2ccc(-c3ccccc3)cc2)ccc1Cl returned TLR9-MyD88 inh 6, PRMT1 inh 2, NOD2 RIPK2 PPI -6, ABHD5 PLIN5 PPI -7, rCAG binder 63*, rCAG binder conf 76* and dCAG dye counter 40*.
Screening Cc1ccc2nc(-c3cccc(Br)c3)c(Cc3ccccc3C(F)(F)F)n2c1 returned PRMT1 inh -7, NOD2 RIPK2 PPI 4, ABHD5 PLIN5 PPI -6, rCAG binder 35*, rCAG binder conf 22 and dCAG dye counter 4.8*.
`COc1ccc(N(CC(=O)N2CCN(C)CC2)S(=O)(=O)c2cc(C)ccc2OC)cc1Cl` gave TLR9-MyD88 inh -5, PRMT1 inh 3, NOD2 RIPK2 PPI -7, ABHD5 PLIN5 PPI 4 and rCAG binder -7.
`COc1ccc(COCC(O)CN2CCN(S(=O)(=O)c3ccc(C(C)C)cc3)CC2)cc1` (centres undefined) gave TLR9-MyD88 inh -4, PRMT1 inh 3, NOD2 RIPK2 PPI -1, ABHD5 PLIN5 PPI -11 and rCAG binder -1.
`O=c1[nH]c(C2CCN(S(=O)(=O)c3ccccc3F)CC2)nc2c1nnn2Cc1ccc2c(c1)OCCO2` gave TLR9-MyD88 inh -2, PRMT1 inh -7, NOD2 RIPK2 PPI -5, ABHD5 PLIN5 PPI -9 and rCAG binder 2.
For S=c1[nH]nc(-c2ccco2)n1/N=C/c1ccc(Cl)c(Cl)c1 the results were TLR9-MyD88 inh -6, PRMT1 inh 22*, NOD2 RIPK2 PPI -20, ABHD5 PLIN5 PPI 7, rCAG binder 41*, TLR4-MyD88 BLA -5, rCAG binder conf 40* and dCAG dye counter 10*.
CC(=O)c1c(C)[nH]c(=S)c(C#N)c1-c1ccc(Cl)cc1 was read as PRMT1 inh -1, NOD2 RIPK2 PPI -6, ABHD5 PLIN5 PPI -7 and rCAG binder 8.
Screening O=C1/C(=C\c2ccc(O)c(O)c2)SC(=S)N1Cc1ccccc1 returned TLR9-MyD88 inh 17, PRMT1 inh 2, NOD2 RIPK2 PPI 13, ABHD5 PLIN5 PPI 13, rCAG binder 64*, rCAG binder conf 69* and dCAG dye counter 38*.
Screening O=C(c1cccc(N2C(=O)c3ccccc3C2=O)c1)N1CCCCCC1 returned TLR9-MyD88 inh -7, PRMT1 inh 4, NOD2 RIPK2 PPI 0, ABHD5 PLIN5 PPI -7, rCAG binder -6 and TLR4-MyD88 BLA 4.
`FC(F)(F)c1ccccc1/C=N/n1c(COc2ccccc2)n[nH]c1=S` gave TLR9-MyD88 inh 1, PRMT1 inh 21, NOD2 RIPK2 PPI 0, ABHD5 PLIN5 PPI -5, rCAG binder 44*, rCAG binder conf 28 and dCAG dye counter 5.5*.
Screening CC(C)(O)C#Cc1ccc(N2C(c3ccsc3)=Cc3ccc(F)cc3C2c2c[nH]c3ccccc23)cc1 (centres undefined) returned PRMT1 inh 3, NOD2 RIPK2 PPI -2, ABHD5 PLIN5 PPI -5 and rCAG binder 8.
For Cc1ccc(C2=CC(c3ccc(N(C)C)cc3)n3nnnc3N2)cc1 (centres undefined) the results were TLR9-MyD88 inh 6, PRMT1 inh 9, NOD2 RIPK2 PPI 16, ABHD5 PLIN5 PPI -1, rCAG binder 9 and TLR4-MyD88 BLA -8.
Screening COc1ccc(C(C(=O)N(C)C2CCCC2)N(Cc2ccc(F)cc2)C(=O)c2ccc3ccccc3c2)cc1OC (centres undefined) returned PRMT1 inh 4 and rCAG binder 8.
Screening CC(=O)Nc1ccc(S(=O)(=O)Nc2nc3ccccc3nc2Nc2ccc(S(N)(=O)=O)cc2)cc1 returned TLR9-MyD88 inh -3, PRMT1 inh 0, NOD2 RIPK2 PPI -9, ABHD5 PLIN5 PPI 0, rCAG binder 52*, TLR4-MyD88 BLA 2, rCAG binder conf 35* and dCAG dye counter 8.3*.
Screening O=C1/C(=C/c2ccc(Cl)cc2)SC(=S)N1CCC(=O)N1CCCCC1CCO (centres undefined) returned TLR9-MyD88 inh 1, PRMT1 inh 1, NOD2 RIPK2 PPI -10, ABHD5 PLIN5 PPI 0 and rCAG binder 4.
For COc1ccc2c3c([nH]c2c1)[C@]1(NCC3)C(=O)N(C)c2ccc(Cl)cc21 the results were PRMT1 inh -7 and rCAG binder 0.
`COc1cc(/C=C(\C#N)C(=O)NCc2ccccc2)ccc1OCc1ccc(C(=O)O)cc1` gave TLR9-MyD88 inh -5, PRMT1 inh 4, NOD2 RIPK2 PPI -3, ABHD5 PLIN5 PPI 6, rCAG binder 43*, rCAG binder conf 30 and dCAG dye counter 5.9*.
CC(C)(C)c1ccc2c(c1)N(CC(=O)N1CCCC1)C(=O)CO2 was read as TLR9-MyD88 inh -7, PRMT1 inh 1, NOD2 RIPK2 PPI 9, ABHD5 PLIN5 PPI -6 and rCAG binder -6.
For CCc1ccc(N=C2NC(=O)/C(=C/c3cc(OC)c(O)c(OC)c3)S2)cc1 the results were TLR9-MyD88 inh -1, PRMT1 inh 0, NOD2 RIPK2 PPI 2, ABHD5 PLIN5 PPI -2, rCAG binder 42*, rCAG binder conf 40* and dCAG dye counter 16*.
COc1cc(OC)cc(-c2c(C#Cc3ccsc3)c3cc(-c4ccc5[nH]ccc5c4)ccc3n2C)c1 was read as TLR9-MyD88 inh 0, PRMT1 inh -2, NOD2 RIPK2 PPI -7, ABHD5 PLIN5 PPI 2, rCAG binder 37*, rCAG binder conf 33 and dCAG dye counter 22*.
